Rows were chosen to be rich in hits. Some 9.5% of all compounds tested hit in one or more screens of this group.
ALDH1A1 block = blocks purified human ALDH1A1 activity. Purified ALDH1A1, NADH fluorescence, propionaldehyde substrate. AID 1030. Potency, µM (doses to about 75.3 µM), for inactives: at the top dose activity, negative = inhibition, actives largely listed as inhibitors. actives 7.3% (n = 220,000); active = well fitted inhibition curve with a large enough effect, not every such curve was filed as active; inconclusive = small, poorly fitted or top-dose-only effect, or another doubt; inactive = no such curve, though single readings can be large or run the other way;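 also: plate controls were no enzyme wells and a reference inhibitor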
Target sequence (P00352 whole entry, looked up): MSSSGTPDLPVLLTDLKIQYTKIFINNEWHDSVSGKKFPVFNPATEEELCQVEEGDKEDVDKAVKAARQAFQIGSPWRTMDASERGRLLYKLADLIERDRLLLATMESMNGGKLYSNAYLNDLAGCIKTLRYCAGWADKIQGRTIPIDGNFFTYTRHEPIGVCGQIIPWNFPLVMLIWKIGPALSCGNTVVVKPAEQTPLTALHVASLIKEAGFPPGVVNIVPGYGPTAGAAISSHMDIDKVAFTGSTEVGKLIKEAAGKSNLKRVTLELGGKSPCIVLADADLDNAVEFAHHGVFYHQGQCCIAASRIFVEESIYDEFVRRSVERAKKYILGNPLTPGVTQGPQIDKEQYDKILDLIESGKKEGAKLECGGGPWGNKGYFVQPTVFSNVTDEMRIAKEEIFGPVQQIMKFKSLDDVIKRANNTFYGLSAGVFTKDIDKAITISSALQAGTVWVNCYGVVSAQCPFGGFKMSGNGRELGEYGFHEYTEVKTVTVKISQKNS
Tau FP inhib = blocks human tau fibril formation measured by polarization | P10636 | K18 P301L tau heparin fibrillization, Alexa594 FP, 6 h | Potency, µM (doses to about 57.7 µM), inactives show top-dose activity, negative = inhibition, hits mostly inhibitors | actives 0.39% (n = 280,000); also: nearly all actives have a fitted effect of over 55% in size
Target sequence (P10636 561-689 P618L limits assumed): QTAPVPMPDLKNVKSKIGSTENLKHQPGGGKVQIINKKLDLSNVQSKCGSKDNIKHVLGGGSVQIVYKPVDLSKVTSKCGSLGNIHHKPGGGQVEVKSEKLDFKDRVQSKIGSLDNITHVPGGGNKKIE
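Compound effects on tau fibrillization are measured by Alexa 594 fluorescence polarization (ex 555, em 632 nm). K18 P301L tau is used at 15 uM with 0.24 uM labeled tracer, and 20 uM heparin induces aggregation over 6 hr at 37 C.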
HPGD inh = inhibitors of human 15-hydroxyprostaglandin dehydrogenase (HPGD); purified HPGD, NADH fluorescence kinetic, PGE2 substrate; Potency, µM, for inactives: top-dose activity change, negative = inhibition, hits mostly inhibitors; actives 4.3% (n = 150,000); AID 894; active = well fitted inhibition curve with a large enough effect, not every such curve was filed as active; inconclusive = small, poorly fitted or top-dose-only effect, or another doubt; inactive = no such curve, though single readings can be large or run the other way
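20 nM HPGD preincubated 15 min at room temperature with compound in 50 mM Tris-HCl pH 8, 0.01% Tween 20. Started with 1 mM NAD+ and 30 uM prostaglandin E2; NADH fluorescence (360/450 nm) read 5 times over 30-s intervals, last minus first.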
Tau fluor counter = counter-screen for tau fibril formation inhibitors; Potency, µM (series often up to 57.7 µM), for inactives: at the highest dose activity change, negative = decrease; tau K18 P301L Alexa594 fluorescence, heparin fibrillization; actives 0.93% (n = 280,000); AID 1463; also: nearly all actives have a fitted effect of over 55% in size
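Human K18 P301L tau (15 uM unlabeled plus 0.24 uM Alexa 594-labeled, final) in 100 mM sodium acetate pH 7 was mixed with compound and 20 uM heparin and incubated 6 hr at 37 C.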
Tau fibril ThT = blocks human tau fibril formation measured by thioflavin T. Potency, µM (series often up to 57.4 µM), for the others: top-dose activity, negative = inhibition, actives largely listed as inhibitors. recombinant tau K18 P301L (four-repeat tau fragment), heparin-induced fibrillization, ThT fluorescence. actives 2.1% (n = 270,000). P10636; also: nearly all actives have a fitted effect of over 55% in size
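In this qHTS, human K18 P301L tau is incubated with compound and heparin for 6 hr at 37 C, and Thioflavin T fluorescence then reports fibril load.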
NPSR antagonist = neuropeptide S receptor (human) antagonism, cAMP | CHO-NPSR cells, cAMP TR-FRET, antagonist mode | actives 1% (n = 220,000) | Q6W5P4 | Potency, µM (series often up to 38.3 µM), for inactives: at the highest dose activity change, negative = inhibition, actives largely listed as inhibitors; also: nearly all actives have a fitted effect of over 50% in size
* = called active by the depositor; ? = inconclusive; . = no result given; [ ] = another dose, or the depositor's remark. Unless noted, calls follow the shape of the dose curve; as a rule, active = well fitted curve in the direction sought with a large enough effect; inconclusive = small, poorly fitted or top-dose-only effect, or another doubt; inactive = no such curve, though single readings can be large; an effect the other way counts as inactive or inconclusive. Unless noted, % is scaled to controls: 0 for no effect and ±100 for the full control effect; potency is read from the fitted curve at half-maximal effect.

SMILES	ALDH1A1 block	Tau FP inhib	HPGD inh	Tau fluor counter	Tau fibril ThT	NPSR antagonist
O=C(Nc1cccc(-c2csc(Nc3ccc(Cl)cc3)n2)c1)c1cccc(C(F)(F)F)c1	.	-3.1%	.	7.94µM*[quencher]	12.6µM*	-59.2%
Cc1cccc(-n2c(=S)[nH]c3nc4c(cc3c2=O)COC(C)(C)C4)c1	0.708µM*	-7.5%	.	-7.4%	-7.8%	43.3%
CCC1c2ccc(C)n2CCN1C(=O)Nc1ccccc1C(=O)OC (stereo unspecified)	?	?	?	-12.9%	?	?
Cc1cc(C)c(C#N)c(Sc2ccccc2N)n1	25.1µM*	-6.3%	.	0.2%	-17.1%	-6.3%
COc1cc(Cl)c(C)cc1NC(=S)NN	11.2µM*	-7.9%	.	-23.3%	?	5.9%
C=CCc1ccc(OCC(O)COCC)c(OC)c1 (stereo unspecified)	28.2µM*	-0.2%	0.1%	-11.0%	-16.1%	-0.2%[46.1 µM]
COC(=O)CSCc1nc2ccccc2[nH]c1=O	?	?	-20.9%	-14.6%	31.6µM*	12.6%
CN1CCN(C(=O)C2=C[C@@H](c3ccccc3)C[C@@H](OCc3ccc(CO)cc3)O2)CC1	12.6µM*	-7.2%	.	-5.9%	-16.5%	-1.0%
COc1cc(/C=C/c2ccc3cccc([N+](=O)[O-])c3n2)ccc1OCC(=O)O	-11.2%	7.1%	.	-2.9%	?	0.1%
CC(=O)Nc1ccc(S(=O)(=O)Nc2nc3ccccc3nc2N2CCc3ccccc3C2)cc1	11.2µM*	2.0%	-23.7%	-6.1%	1.7%	-13.9%
COc1ccc(C2N(c3ccc(C)cc3)CCN2c2ccc(C)cc2)cc1O	2.9%	11.9%	.	25.1µM*[quencher]	?	-39.7%
CC(C)(C)OC(=O)N1CCC(c2c(C(=O)NCc3ccco3)cnn2-c2ccccc2Cl)CC1	.	-7.2%	.	-17.0%	?	.
O=[N+]([O-])c1ccc(-c2ccc(/C=N/Nc3nc(N4CCCC4)nc(N4CCCC4)n3)o2)cc1	?	9.4%	.	-14.6%	?	-49.7%
Cc1ccc(NC(=O)CCSCCC(=O)Nc2ccc(C)c(C)c2)cc1C	17.8µM*	-2.2%	-23.9%	-24.2%	?	-16.2%[46.1 µM]
O=C(Nc1ccccc1)N1CC2(CCN(C(=O)c3cccc(F)c3)CC2)C1	-6.7%	.	-4.6%	.	.	.
O=C(c1cc2cc(Cl)ccc2oc1=O)N1CCCC1	-9.7%	4.0%	-20.6%	0.4%	-4.8%	2.8%[46.1 µM]
COc1ccccc1CNC(=O)C(C)c1ccc([N+](=O)[O-])cc1 (stereo unspecified)	4.9%	-2.1%	.	-13.3%	-3.1%	-11.0%
Cc1ccc(Cl)cc1N1CCN(C(=O)c2ccc(C)c(-n3c(C)nc4cccnc43)c2)CC1	.	-2.2%	.	-2.7%	-14.5%	.
CCCCC1C2=C(CC(C)(C)CC2=O)OC2=C1C(=O)CC(C)(C)C2	6.2%	-0.2%	.	-6.7%	-1.7%	-16.8%[46.1 µM]
Cc1cn2c(=O)cc(COC(=O)c3cccc(NC(=O)COc4ccccc4Cl)c3)nc2s1	.	-5.2%	.	-5.7%	?	.
O=C(CSc1nccn1Cc1ccccc1)NCc1ccco1	.	-4.5%	.	-8.4%	-14.6%	.
CCOC(=O)c1cc2sccc2n1CC(=O)N1CCCc2ccccc21	-3.7%	-12.2%	-21.5%	-16.6%	-16.3%	?
Nc1nc(-c2ccccc2)c(N=Nc2ccc(Cl)cc2)s1	28.2µM*	?	?	?	?	4.9%
COc1cc(CCC(=O)OCC(=O)Nc2cccc(S(=O)(=O)N(C)C)c2)cc(OC)c1OC	-8.7%	-0.9%	-2.0%	-15.3%	-5.6%	11.8%
Cc1ccc(N/C=C/C(=O)C(C)(C)C)c(O)c1	?	-3.0%	-29.6%	-21.3%	-15.2%	?
SMILES	ALDH1A1 block	Tau FP inhib	HPGD inh	Tau fluor counter	Tau fibril ThT	NPSR antagonist
COc1ccc(NC(=O)c2c(NC(=O)CCC(=O)O)sc(-c3ccccc3)c2C)cc1	8.91µM*	-4.1%	.	-6.7%	?	-18.8%
Cc1ccc(CN=Cc2[nH]c3ccc(Br)c(Cl)c3c2O)cc1	0.398µM*	2.5%	28.2µM*	-19.6%	?	2.9%[46.1 µM]
COc1cccc(-c2nn(C)c3sc(C(=O)Nc4ccc5c(c4)OCCO5)cc23)c1	.	9.4%	?	0.3%	-3.4%	-26.5%[46.1 µM]
CN(C)c1nc(N(C)C)nc(N(C#N)CN2C(=O)c3ccccc3S2(=O)=O)n1	20µM*	-11.6%	.	-3.9%	-17.4%	-0.6%
O=S(=O)(NCCOCC(F)(F)F)c1ccc2oc3ccccc3c2c1	8.91µM*	2.7%	?	8.1%	6.1%	-22.3%[46.1 µM]
Clc1ccc(-c2nn3c(C4COc5ccccc5O4)nnc3s2)cc1 (stereo unspecified)	7.94µM*	-6.5%	12.6µM*	-15.0%	?	-27.1%[46.1 µM]
COc1ccc(N2CCC(CNC(=S)Nc3cc(C)cc(C)c3)C2)cc1 (stereo unspecified)	.	7.4%	.	?	?	-52.5%
Cc1ccc(CCNC(=O)C23CN(Cc4ccccc4)CC2C(c2cccc([N+](=O)[O-])c2)=NO3)cc1 (stereo unspecified)	?	8.6%	-18.1%	-19.6%	-4.4%	?
COc1ccc(C(=O)Cn2nnc(-c3ccccc3NC(=O)C3CCCCC3)n2)cc1	0.282µM*	?	-13.2%	?	3.9%	-17.3%[46.1 µM]
COc1cc(OC)c(NC(=S)Nc2cc(Cl)cc(Cl)c2)cc1Cl	?	2.6%	?	25.1µM*[quencher]	?	-34.9%
CCOC(=O)C1(C)/C(=N/Nc2ccccc2Cl)C(=O)C(=O)N1c1ccccc1 (stereo unspecified)	0.224µM*	-14.2%	39.8µM*	-29.3%	14.1µM*	-7.5%[46.1 µM]
C[C@@H]1OC(OC2C(OC3CC[C@@]4(C)C5CC=C6C7CC(C)(C)CC[C@@]7(C(=O)O)CCC6(C)C5(C)CCC4[C@]3(C)CO)OCC(O)C2O)C(O)C(O)C1O (stereo partly specified)	5.4%	-10.1%	-5.4%	-5.6%	-6.7%	.
O=c1cc(-c2cccc(O)c2O)oc2ccccc12	-2.8%	2.9%	15.8µM*	?	12.6µM*	.
O=C(O)Cn1cc(/C=C2/SC(=O)N(CC(=O)N3CCCCCC3)C2=O)c2ccccc21	?	-13.1%	.	-11.6%	?	-16.0%
COc1cccc(CNC(=O)c2cnc(N3CCCCC3)c3ccccc23)c1	.	-0.5%	.	-20.5%	-11.6%	.
Cc1ccc(NC(=O)Cn2cccc2)cc1C	-16.6%	0.5%	?	2.7%	5.0%	-0.7%[46.1 µM]
CCOC(=O)C1=C(CC)OC(N)=C(C#N)C1c1cccs1 (stereo unspecified)	?	-11.0%	-17.5%	-21.7%	-18.8%	10.9%[46.1 µM]

Screening results deposited in PubChem by National Center for Advancing Translational Sciences (NCATS).
